Screens as filed in PubChem BioAssay.
CtBP-E1A inh = blocks the CtBP interaction with E1A; AlphaScreen GST-E1A/His-CtBP binding, 1536-well; stronger effect = lower value; activity change, % (concentration not given with the values); hit rate 0.49% among 340,000; AID 651724; in the data active means activity change below about -65%; inconclusive means mostly about -30% to -63%
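AlphaScreen with 125 nM GST-E1A and 125 nM His-CtBP (5X stocks) in Tris pH 8.0, 300 mM NaCl, BSA, Tween 20, TCEP. Compounds preincubated 2 h at 37 deg C, then glutathione donor/nickel acceptor beads added for 1 h at 37 deg C in dark.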
TDP1 block = inhibitors of human tyrosyl-DNA phosphodiesterase TDP1. Q9NUW8. recombinant TDP1, AlphaScreen DNA substrate cleavage. Potency, µM (series often up to 130 µM), for the others: top-dose activity change, negative = inhibition, usual class: inhibitors. hit rate 0.28% among 350,000; further: potency means the concentration at half of the fitted maximal effect; nearly all actives have a fitted effect of over 40% in size
Target sequence (Q9NUW8 whole entry, looked up): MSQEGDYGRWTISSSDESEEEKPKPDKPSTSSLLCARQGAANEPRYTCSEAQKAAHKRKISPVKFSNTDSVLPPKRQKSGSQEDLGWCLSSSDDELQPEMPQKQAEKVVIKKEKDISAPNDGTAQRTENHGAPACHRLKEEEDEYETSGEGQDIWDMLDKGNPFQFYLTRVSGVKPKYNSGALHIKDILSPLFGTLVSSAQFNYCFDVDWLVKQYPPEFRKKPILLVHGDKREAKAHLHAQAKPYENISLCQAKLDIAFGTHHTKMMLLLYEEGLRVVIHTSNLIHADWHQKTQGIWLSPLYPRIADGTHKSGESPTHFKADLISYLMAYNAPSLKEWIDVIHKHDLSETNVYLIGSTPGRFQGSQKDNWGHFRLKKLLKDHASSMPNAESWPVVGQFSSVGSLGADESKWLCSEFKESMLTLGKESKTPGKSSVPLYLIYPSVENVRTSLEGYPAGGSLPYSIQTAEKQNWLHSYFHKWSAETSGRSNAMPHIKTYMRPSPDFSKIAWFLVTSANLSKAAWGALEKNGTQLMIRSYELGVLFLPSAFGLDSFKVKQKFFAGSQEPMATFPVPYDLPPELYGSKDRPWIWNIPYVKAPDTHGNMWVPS
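Recombinant human Tdp1 (E. coli-expressed, 1 nM final) preincubated with compounds 15 min at room temperature, then 5'-biotin/3'-phosphotyrosine-FITC DNA substrate (15 nM final) added for 5 min. AlphaScreen beads (10 ug/ml final) added 10 min; cleavage lowers signal.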
IL-1B inflam inh = blocks inflammasome-driven IL-1 beta release. THP-1 LPS/ATP IL-1B secretion, AlphaLISA, 16 h; stronger effect = lower value. AID 743279. activity change, % at 57.5 µM. hit rate 4.7% among 360,000; in the data active means activity change below about -50%; inconclusive means mostly about -30% to -49%
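THP-1 cells pretreated 1 hr with compounds (up to 57.5 uM final), then stimulated with LPS (250 ng/mL final) plus ATP (1.25 mM final); secreted IL-1B measured by AlphaLISA after 16 hr, decreased signal indicating inhibition.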
TDP1 cell noCPT = qHTS for Inhibitors of human tyrosyl-DNA phosphodiesterase 1 (TDP1): qHTS in cells in absence of CPT; Potency, µM (highest dose often 46.2 µM), for inactives: at the top dose activity change, negative = growth inhibition, actives largely listed as inhibitors; hit rate 15% among 420,000; DT40 Tdp1-/- hTDP1 cells, no CPT, ATP luminescence, 48 h; further: potency means the concentration at half of the fitted maximal effect; nearly all actives have a fitted effect of over 55% in size
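Compound effects on proliferation are scored in DT40 Tdp1-/-;hTDP1 cells in the absence of CPT. ATP levels (CellTiter-Glo luminescence) are recorded after a ≥48 hr, 37 °C incubation.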
Six1-Eya2 inh = blocks human Six1 binding to Eya2. AID 651725. Q15475+O00167. AlphaScreen GST-Six1/His-Eya2 binding, biochemical; stronger effect = lower value. activity change, % (test concentration not listed). hit rate 0.56% among 360,000; in the data active means activity change below about -65%; inconclusive means mostly about -30% to -63%
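Homogeneous AlphaScreen proximity assay pairing GST-Six1 with His-tagged Eya2 (added as 5X mix: 250 nM and 500 nM) in 50 mM Tris pH 8.0, 300 mM NaCl, 1 mM TCEP. Glutathione donor and nickel acceptor beads; 1 h, 37 °C, dark.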
DT40 TDP1 CPT = growth inhibition of DT40 Tdp1-/-;hTDP1 cells with camptothecin (screen for TDP1 inhibitors). chicken DT40 Tdp1-/-;hTDP1 cells + 20 nM CPT, ATP luminescence, 48 h. Potency, µM (highest dose often 46.2 µM), for inactives: at the top dose activity change, negative = growth inhibition, usual class: inhibitors. hit rate 12% among 420,000; further: potency means the concentration at half of the fitted maximal effect; nearly all actives have a fitted effect of over 55% in size
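Cell growth measured by CellTiter-Glo luminescence after a minimum 48 h, 37 C compound exposure with 20 nM CPT in Tdp1-knockout DT40 cells stably expressing hTDP1, seeded 400/well; qHTS titration format.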
An asterisk follows results filed as active; ? = inconclusive; . = no result shown; [ ] = another dose, or the depositor's remark. Hits are enriched below; roughly 18% of the tested compounds scored in any of these assays. Unless noted, the call rests on the fitted dose curve; in most records, active means well fitted curve in the direction sought with a large enough effect; inconclusive means small, poorly fitted or top-dose-only effect, or another doubt; inactive means no such curve, though single readings can be large; an effect the other way counts as inactive or inconclusive. On the % scale 0 is the no-effect control and ±100 the full control effect.

SMILES | CtBP-E1A inh | TDP1 block | IL-1B inflam inh | TDP1 cell noCPT | Six1-Eya2 inh | DT40 TDP1 CPT
COc1cccc(-c2sc3ccc(OC)cc3c2-c2ccc(C(N)=O)cc2)c1 | 0.2 | 1.7% | -24.9 | -22.6% | -0.2 | ?
CCc1ccccc1OCC(=O)Nc1cccc(S(=O)(=O)N2CCCC2)c1 | -14.1 | 0.5% | -2.9 | 16.4µM* | 0.6 | ?
Cc1cccc(OC2=NS(=O)(=O)c3ccccc32)c1 | . | 2.1% | . | . | . | .
CCc1nc2c(OCc3ccc(OC)cc3)cccn2c1N(C)C(=O)c1ccncc1 | 4.2 | . | 24.0 | -22.1% | 3.2 | -4.8%
Cc1cc(C(=O)NCC2CCC3(CCN(Cc4cccc(F)c4F)CC3)O2)n(C)n1 (configuration not stated) | . | . | . | 11.6µM* | . | 20.6µM*
CC(=O)Nc1cccc(-c2ccnc3c2CC(C)(C(=O)Nc2cccc(C(C)=O)c2)O3)c1 (configuration not stated) | -8.5 | . | -15.7 | 6.51µM* | -6.6 | 5.8µM*
NCCCCCCNS(=O)(=O)c1ccc2c(Cl)cccc2c1 | . | 4.8% | . | 11.2µM* | . | 13.3µM*
Cc1cc(C)cc(NC(=O)Oc2ccccc2N2CCCCC2)c1 | 5.2 | . | . | -21.4% | 7.0 | 0.3%
COc1ccc(-c2ccoc2)cc1[C@H]1[C@H]2C=CC[C@@H](C)[C@@H]2C(=O)N1Cc1ccccc1 | ? | 1.2% | -65.7* | ? | -15.6 | ?
NCCc1nc(-c2ccccc2)cs1 | -29.4 | 6.3% | -52.3* | -22.9% | 1.3 | 4.4%
Cc1cccc(/C=C2/C(=O)/C(=C/c3ccccc3C)C3CCC2N3C)c1 (configuration not stated) | 16.1 | 2.0% | -7.2 | 18.4µM* | -0.9 | 20.6µM*
CC(=O)c1c(N2CCN(Cc3ccc4c(c3)OCO4)CC2)nc(=S)n(-c2ccccc2)c1C | 6.2 | 9.8% | -2.3 | 18.4µM* | -0.3 | ?
CCC(C)OC(=O)C1C(c2ccccc2)C(C(=O)O)C1c1ccccc1 (configuration not stated) | -0.3 | 3.0% | 6.2 | ? | -13.4 | -13.7%
CC(=O)N1CCCN(Cc2cn(-c3cccc(C)c3)nc2-c2cccc(F)c2)CC1 | -14.5 | . | -22.9 | 16.4µM* | -2.3 | ?
Cc1nc([N+](=O)[O-])c(N2CCN(Cc3ccccc3)CC2)n1Cc1ccccc1 | -8.7 | 0.7% | ? | ? | -8.3 | ?
Cc1ccc(CN(c2ccc(C(=O)N3CCOCC3)cc2)S(C)(=O)=O)cc1 | -9.1 | 1.0% | -15.5 | -23.4% | 12.5 | 2.1%
Cc1ccc2c(COC(=O)c3ccccc3Br)cc(=O)oc2c1 | 3.8 | -6.8% | 20.1 | -26.7% | 14.3 | -8.8%
COc1ccc(N2C(=O)C3C(C2=O)C2C=CC3C23CC3)c(OC)c1 (configuration not stated) | 5.9 | 3.9% | -9.5 | -7.0% | -1.0 | 3.2%
Cc1c(C)n(Cc2ccccc2)c2ccc(C(=O)N3CCN(c4ccc(F)cc4)CC3)cc12 | . | 2.6% | . | 16.4µM* | . | ?
CCOC(=O)C1CCN(c2cc3c(cc2NC(=O)c2ccccc2F)n(C)c(=O)n3C)CC1 | -8.4 | -19.8% | 55.5 | -14.8% | -0.2 | -24.4%
